# Laboratory results as given in PubChem BioAssay AID1345082 (National Center for Advancing Translational Sciences (NCATS), 2018).
# The whole screen tested about 94,000 compounds, of which about 4,000 (4.3%) were called active. Entries that show only a call come without a potency. Not shown: some 29% with an inconclusive outcome. Calls follow the shape of the dose curve; as a rule, active = well fitted inhibition curve with a large enough effect; inconclusive = small, poorly fitted or top-dose-only effect; inactive = no such curve, though single readings can be large or run the other way. This excerpt belongs to a sample that is enriched for actives.
# Experiment: Cytotoxic Profiling in NIH 3T3 Cell Line of Diverse Libraries Using Quantitative High-Throughput Screening; also: nearly all actives have a fitted effect of over 55% in size
# Settings: NIH 3T3 viability, CellTiter-Glo ATP luminescence, 48-72 h; series mostly up to 96.7 µM
# Procedure, shortened: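 First NIH 3T3 cells are plated at 400 cells/well; next compound is pinned in; then plates incubate 48 or 72 hr at 37 °C; finally CellTiter-Glo is added and luminescence read after 10 min.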
# Potency is read from the fitted curve at half-maximal effect.
row,SMILES,Potency
1,Cc1cc(C(=O)N2CCCC(Cc3noc(-c4cccnc4)n3)C2)nn1C (stereo not given),inactive
2,O=C1c2c(nc(COc3ccccc3)n2Cc2ccccc2)NCCN1Cc1cccc(Cl)c1,28.2 µM (active)
3,Fc1ccc(CN2CCOC[C@H]2c2ncc(-c3cccnc3)[nH]2)cc1,inactive
4,CCc1nc2c(c(-c3ccc(OC)cc3)n1)CCN(CC1CCCCC1)CC2,inactive
5,C=CCOc1cccc(-c2nnc(CCC(=O)NCc3ccccc3)c(=O)[nH]2)c1,inactive
6,COc1ccccc1-c1cc(C(=O)N(C)C)nc2c1cnn2C,inactive
7,Cn1ccnc1C(=O)N1CCCCCCNC(=O)[C@@H]2C[C@@H](C(=O)N3CCc4ccccc4C3)C[C@@H]21,inactive
8,CC(C)NC(=O)NC[C@H]1O[C@@H]2C[C@@H](CC(=O)NCc3nccn3C)O[C@@H]2[C@@H]1O,inactive
9,COc1ccc(F)cc1S(=O)(=O)N1[C@@H]2CC[C@H]1CC(NC(=O)c1ccc(F)cc1)C2 (stereo not given in full),inactive
10,O=C(Cn1nc2c(cc1=O)CCCC2)NC1CCCc2c1[nH]c1c(Cl)cccc21 (stereo not given),inactive
11,CCn1ncnc1CN1CCC2(CC1)CC(C(=O)O)N(C(C)=O)C2 (stereo not given),inactive
12,O=C([C@H]1C[C@@H](F)CN1S(=O)(=O)c1ccc(F)c(Cl)c1)N1CCOCC1,inactive
13,CC1=C[C@@H](CN2CCC(O)CC2)[C@H](C(C)C)C[C@H]1Cc1nnc(-c2ccccc2F)o1,112 µM (active)
14,CC(=O)N1C[C@@H]2CCCN3CCC[C@@H]([C@H]23)[C@H]1CCCC(=O)NCc1cc(F)cc(F)c1,inactive
15,CC(C)(C)c1nc(C(=O)N2CCOCC2)n2ccccc12,inactive
16,Cc1nc(-c2c3n(c(=O)n(CC(=O)Nc4ccccc4C)c2=O)CCCCC3)no1,inactive
17,CC1=C[C@@H](CN(C)CCc2ccccn2)[C@H](C(C)C)C[C@H]1Cc1nnc(-c2ccccc2F)o1,35.5 µM (active)
18,O=C(c1cc2ccccc2o1)N1CCC2(CNS(=O)(=O)c3cnccc3O2)C1 (stereo not given),inactive
19,CCc1nnc([C@@H]2CC(F)(F)CN2C(=O)c2cc(C)oc2C)o1,inactive
20,COc1cccc(-c2ccc(CN3CCCC(NC(=O)NC4CCCC4)C3)cc2)c1 (stereo not given),inactive
21,Cc1cc(=O)n(CC(=O)Nc2cccc(Cl)c2C)c(N2CCc3ccccc3C2)n1,inactive
22,Cc1cc(C2CCCN2C(=O)c2ccccc2)on1 (stereo not given),inactive
23,CCN1C(=O)CCN(C(=O)NCCCOC)CC12CCOCC2,inactive

row,SMILES,Potency
1,Cn1c(=O)n(C)c2cc(S(=O)(=O)N[C@@H]3CCOC[C@H]3O)ccc21,inactive
2,Cc1ccccc1C(=O)N1CCC2(CC1)OCC(C(=O)N1CCOCC1)N2C(=O)c1cccc(F)c1 (stereo not given),inactive
3,COc1cccc(-c2ccc(CN3CCCC3C(=O)NCc3ccccc3Cl)cc2)c1 (stereo not given),39.8 µM (active)
4,O=C1CC(c2ccccc2)N(C(=O)CNC(=O)C2CCC2)CCCCCN1 (stereo not given),inactive
5,CCNC(=O)c1ccccc1-c1ccc(O)cc1,inactive
6,COc1ccc(NC(=O)CC2CCOCC2)cc1,inactive
7,CN(CCO)CC1(O)CCCN(Cc2ccccc2F)C1=O (stereo not given),inactive
8,COc1ccc(CN2C(=O)CO[C@H]3CN(C(=O)C4CC4)C[C@H]32)cc1,inactive
9,Cc1ccccc1N1Cc2c(NCC(C)C)ncnc2N(C)CC1=O,inactive
10,COc1cccc(CN2C(=O)OC3(CCN(C(=O)c4scnc4C)CC3)C2(C)c2cccnc2)c1 (stereo not given),31.6 µM (active)
11,CC(C)NC(=O)C1CCC(=O)N1C1CCN(C(=O)C2CCCCC2)CC1 (stereo not given),inactive
12,CNc1nc(C(=O)NCc2ccc3[nH]c(-c4ccc(F)cc4)c(C)c3c2)cs1,50.1 µM (active)
13,CC(=O)NC1(C)CCN(Cc2cccc(-c3ccc(C(=O)c4ccccc4)cc3)c2)C1 (stereo not given),35.5 µM (active)
14,CC(C)(C)C(=O)N1CCCC1C(=O)N1CCC(N2Cc3ccccc3C2=O)CC1 (stereo not given),inactive
15,COc1ccc(-c2cccc(C(=O)N3CCN(C(=O)Cc4cccc(Cl)c4)CC3)c2)nn1,inactive
16,CN1C(=O)CCC2(CNC(=O)c3ccoc3)CCCC=C12 (stereo not given),inactive
17,Cc1noc(C)c1S(=O)(=O)N1CCC2(CC1)CN(c1ccccc1)C2=O,inactive
18,Cc1ccc(OCc2nc(C3CCN(C(=O)c4c5c(nc6ccccc46)CCCC5)CC3)no2)cc1,inactive
19,CC1(C)[C@H](Cc2cc(CCO)on2)C[C@@H]1NCC1CC1,inactive
20,CN(C)C(=O)c1nc(-c2ccc(Cl)cc2Cl)c2cnccn12,inactive
21,CN1C(=O)CC[C@]2(C(=O)NCC3CCCCC3)CCCC[C@@H]12,inactive
22,CC(=O)N1CCN(C(=O)c2ccc3nc(-c4ccncc4)oc3c2)CC1,inactive
23,CCCCC(=O)N1CCC(OC2CCN(S(C)(=O)=O)CC2)CC1,inactive

row,SMILES,Potency
1,COc1ccc(CC(=O)NC2CCCc3c2[nH]c2ccccc32)cc1 (stereo not given),31.6 µM (active)
2,COCCOCC(=O)N1CCC2(CC1)CC(N(C(=O)c1ccccc1)C1CC1)CCO2 (stereo not given),inactive
3,CCOc1ccc(NC(=O)C2CN(S(C)(=O)=O)CC23CCCCC3)cc1 (stereo not given),inactive
4,O=C(C1CCCN(Cc2cccc(-c3ccc(F)cc3F)c2)C1)N1CCN(Cc2ccccc2)CC1 (stereo not given),39.8 µM (active)
5,CC(C)(C)NC(=O)N1CCCC(c2nc(CCOCC3CCOCC3)no2)C1 (stereo not given),inactive
6,COCCNC(=O)c1nc(-c2cc(Cl)cc(Cl)c2)c2ccccn12,inactive
7,Cc1nc(-c2cn(C3CCCN(C(=O)c4sccc4C)C3)nn2)no1 (stereo not given),inactive
8,O=C(c1ccc(C(F)(F)F)cc1)N1CCCC2(CC(c3ccccn3)=NO2)C1 (stereo not given),inactive
9,c1cncc(-c2noc(C3CCCN(Cc4cc5n(n4)CCNC5)C3)n2)c1 (stereo not given),inactive
10,O=C(NC[C@H]1O[C@H](Cc2cc(-c3ccccc3)on2)CC[C@@H]1O)C1CCC1,inactive
11,O=C(c1ccc2cc[nH]c2c1)N1CCCN(c2cc(-c3ccc(Cl)cc3)[nH]n2)CC1,39.8 µM (active)
12,CC(=O)NCCc1ncc(C)n1C1CCCCC1,inactive
13,COc1ncccc1CNC[C@H]1COCc2nc3cc(C(F)(F)F)ccc3n21,inactive
14,CC(C)(C)c1csc(NC(=O)c2ccc3c(c2)OCCN(C2CCC2)C3)n1,79.4 µM (active)
15,Cn1ccnc1CN1CCCC(CCC(=O)Nc2ccccc2F)C1 (stereo not given),inactive
16,Cc1cccc(C(=O)N[C@@H]2CN(c3ncccn3)C[C@H]2CO)n1,inactive
17,Cc1ncnc(N2CCC(Oc3ccc4ccccc4c3)(C(=O)O)CC2)c1C,inactive
18,COc1ccc(C(=O)Nc2cccc(-c3nnc4n3CCCC4)c2)cc1,inactive
19,O=C1NCc2ccccc2CC12CCN(Cc1ccc(O)cc1)CC2,inactive
20,COc1ccc(CNC(=O)C[C@@H]2CCNC[C@@H]2Cc2cc(-c3ccc(C(C)(C)C)cc3)on2)cc1OC,25.1 µM (active)
21,COCCN1C(=O)CS(=O)(=O)C12CCN(C(=O)c1ccc(OC)cc1)CC2,inactive
22,COCCOCc1nc(C2CCN(C(=O)c3ccncc3)CC2)no1,inactive
23,Cc1cccc(OCCc2noc(C3CCCN3C(=O)c3ccnn3C)n2)c1 (stereo not given),inactive

row,SMILES,Potency
1,COc1ccc(-c2[nH]nc3ncc(-c4cn[nH]c4)nc23)cc1F,inactive
2,COc1ccc(-c2ccc3c(c2)C(=O)N2CCN(C(=O)CC(C)(C)C)C[C@@H]2C(=O)N3)c(OC)c1,inactive
3,CCOC(=O)C1CCCN(C(=O)c2ccc3oc(-c4ccccn4)nc3c2)C1 (stereo not given),inactive
4,CNC(=O)CCN(C)c1nccc(-c2ccc(C)nc2C)n1,inactive
5,Cc1c[nH]c(CN2CCCC(CCc3ccc(F)cc3F)C2)c(C)c1=O (stereo not given),50.1 µM (active)
6,Cc1ccc(-c2cccc(CN3CCCC(NC(=O)c4ccc(Cl)cc4)C3)c2)cc1Cl (stereo not given),inactive
7,O=C(Nc1ccccc1)C1CN(S(=O)(=O)c2cccnc2)CC12CCCCC2 (stereo not given),inactive
8,O=C(NC1CCCN(Cc2ccc(-c3cncnc3)cc2)C1)C1CCCC1 (stereo not given),inactive
9,Cc1ccc(C(=O)NC2CCN(c3ccc4nnc(C)n4n3)C2)cc1 (stereo not given),inactive
10,O=C1NCc2ccccc2CC12CCN(Cc1ccc(CO)o1)C2 (stereo not given),inactive
11,CCn1nc(C)cc1C(=O)N[C@H]1[C@H](O)[C@H](O)C[C@@H]1c1cccnc1,inactive
12,O=C(c1ccc(F)cc1)N1CCC[C@H]1c1nc(-c2ccccc2Cl)no1,inactive
13,COC(=O)[C@@H]1C[C@H](NC(=O)c2c(Cl)cccc2Cl)CN1C,inactive
14,O=C(Cn1ccnc1)N1CCC(c2noc(-c3ccncc3)n2)C1 (stereo not given),inactive
15,COc1ccccc1-n1c(=O)c(C(=O)N2CCN([S+](C)(=O)[O-])CC2)nc2cccnc21,inactive
16,O=C(c1ccccc1F)N1CCCC2(C1)C(=NC1CCCCC1)NC(=O)N2c1cc(F)cc(F)c1 (stereo not given),inactive
17,Cc1nc(N2CCC(NCCNc3ccncc3C)CC2)c2ccsc2n1,44.7 µM (active)
18,CC(C)CN1C(=O)COC[C@@H]1[C@H](O)c1ccc(NC(=O)Cc2ccccc2)cc1,inactive
19,COc1cccc(CN2CCN(C(=O)c3cnc4ccccn4c3=O)CC2=O)c1,inactive
20,COc1ccccc1-c1cc(-c2cn[nH]c2)c2cncn2c1,50.1 µM (active)
21,COc1cccc(NC(=O)c2cnc3n[nH]c(-c4ccc(OC)cc4C)c3n2)c1,50.1 µM (active)
22,O=C(CCc1conc1-c1ccccc1)NCc1ccco1,inactive
23,O=C(Cc1ccsc1)NCC1CCCCC(=O)N1 (stereo not given),inactive

row,SMILES,Potency
1,COc1ccc(CNC(=O)CC[C@@H]2CNC(=O)[C@@H]3C[C@H](NC(=O)NC(C)C)CN23)cc1,inactive
2,O=c1[nH]c(C2CCN(Cc3ccccc3)CC2)nc2ccc(F)cc12,inactive
3,COc1ccccc1CNC(=O)CN1CC[C@](C)(O)[C@@H](O)C1,inactive
4,O=c1[nH]c(C2CCCN(Cc3ccccn3)C2)nn1-c1ccc(Cl)cc1 (stereo not given),3.16 µM (active)
5,CCCCOC(=O)N1CC(=O)N(Cc2ccco2)CC(O)C1 (stereo not given),inactive
6,COCC(=O)NC[C@@H]1C=C(C)[C@H](CC(=O)Nc2ccccn2)C[C@H]1C(C)C,inactive
7,COc1ccc2c(c1)nc1n2[C@@H](CNC(=O)c2ccncc2)COC1,inactive
8,CN1CCNc2nc(CNc3cccc(F)c3)n(Cc3ccccc3)c2C1=O,inactive
9,COc1ccc(C(=O)N2CCC(C(=O)N3CCC(N4CCOCC4=O)CC3)CC2)cc1,inactive
10,Cc1cc(C)n(CCCN(C)C(=O)C2C3C(=O)N(CCC(C)C)C[C@@]34C=C[C@@H]2O4)n1 (stereo not given in full),inactive
11,CCCNC(=O)N1CCC(Cn2c(C)cnc2-c2cccnc2)CC1,inactive
12,O=c1cc(-c2cccnc2)oc2c(-c3cccc(CO)c3)nccc12,31.6 µM (active)
13,CNC(=O)N1CCc2nc(N3CCOCC3)[nH]c(=O)c2CC1,inactive
14,Cc1ccc(-c2ccc3nnc(CNC(=O)c4ccncc4)n3n2)cc1C,inactive
15,Cc1ccc2c(n1)N(C)[C@H](CO)CCN(Cc1ccccc1C)C2,inactive
16,c1ccc(CN2CCNc3cc(NCc4cccnc4)ncc3C2)cc1,50.1 µM (active)
17,O=C(NCc1ccncc1)C1CC(=O)N(c2n[nH]c3ccccc23)C1 (stereo not given),inactive
18,Cc1cccc(-c2cccc(CN3CCC(NC(=O)Cc4ccc(F)cc4)CC3)c2)c1,28.2 µM (active)
19,CCN1CCc2[nH]cnc2C12CCN(C(=O)C1CCc3ccccc3C1)CC2 (stereo not given),inactive
20,O=C(Cn1nc(-c2ccco2)ccc1=O)NC1CCCc2c1[nH]c1c(Cl)cccc21 (stereo not given),inactive
21,O=C(NCc1ccc(F)cc1)C1COC2(CCCCC2)N1C(=O)c1ccccc1 (stereo not given),inactive
22,O=C1NC(=NC2CCCCC2)C2(CCN([S+](=O)([O-])c3ccccc3)C2)N1c1cccnc1 (stereo not given),inactive
23,CCc1cc(=O)n(CC(=O)Nc2ccccc2F)c(-c2cccc(F)c2)n1,inactive
